Assay results taken from PubChem BioAssay (NCI).
The panel holds about 79,000 compounds, 15% with a hit somewhere; the sample as a whole holds those more often. Unmarked numbers belong to inactive results. The source made the active and inactive calls. Rule as the data show it: active = growth inhibition above about 70%; inactive = the rest.

How the values were obtained:
[1] = NCI Yeast Anticancer Drug Screen. Data for the rad50 strain (AID 155);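 also: 0% = growth of vehicle-only cultures of the same strain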; conditions: S. cerevisiae rad50 strain growth inhibition; at 50.0 µM; active compounds read high
Summary of the method: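 DNA repair mutant yeast, compound exposure, growth read-out; inhibition is taken relative to vehicle.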

[2] = NCI Yeast Anticancer Drug Screen. Data for the mec2-1 strain (AID 157); conditions: S. cerevisiae mec2-1 strain, at 50.0 µM, active compounds read high
Summary of the method: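 Readout is yeast growth inhibition, normalised to vehicle-treated controls, in the mec2-1 strain exposed to compound.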

[3] = NCI Yeast Anticancer Drug Screen. Data for the sgs1 mgt1 strain (AID 161);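 also: 0% = growth of cultures given vehicle only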; conditions: S. cerevisiae sgs1 mgt1 strain, at 50.0 µM, active compounds read high
Summary of the method: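 Yeast cells carrying a defined DNA-repair defect were exposed to test compounds. Growth inhibition was measured relative to vehicle-treated controls.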

[4] = NCI Yeast Anticancer Drug Screen. Data for the cln2 rad14 strain (AID 165);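 also: 0% = growth equal to vehicle treated cultures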; conditions: S. cerevisiae cln2 rad14 strain, at 50.0 µM, active compounds read high
Summary of the method: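 Relative to vehicle controls, growth inhibition of compound-treated cln2 rad14 yeast was recorded.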

[5] = NCI Yeast Anticancer Drug Screen. Data for the bub3 strain (AID 167); conditions: S. cerevisiae bub3 mutant strain, at 50.0 µM, active compounds read high
Summary of the method: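 In this screen, a yeast mutant lacking normal mitotic checkpoint function is challenged with compound. Relative growth versus vehicle gives the inhibition value.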

[6] = NCI Yeast Anticancer Drug Screen. Data for the mlh1 rad18 strain (AID 175); conditions: S. cerevisiae mlh1 rad18 strain growth inhibition; at 50.0 µM; active compounds read high
Summary of the method: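 Test agents were incubated with a yeast strain of defined genotype (DNA damage repair defect). Inhibition of growth was derived by comparison with vehicle-exposed cultures.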

| Structure (SMILES) | growth inhibition [1] | growth inhibition [2] | growth inhibition [3] | growth inhibition [4] | growth inhibition [5] | growth inhibition [6] |
| --- | --- | --- | --- | --- | --- | --- |
| Cc1c2cnccc2c(CO)c2[nH]c3ccccc3c12 | 11.6% | -10.2% | 8.2% | 4.6% | -10.9% | 59.7% |
| CN=C(N/N=C/c1ccccc1)N(C)C | 5.95% | 11.1% | -5.35% | -3% | 23.9% | 10.4% |
| Nc1cccc(CNC(=O)COc2ccc(Cl)cc2C(=O)O)c1 | -0.9% | 14% | -2.7% | -7.6% | 18.4% | 10.4% |
| CC1CC[N+]2(C)CCCC12 (stereo unspecified) | 1.1% | -4.4% | -5.3% | -39.3% | -23.9% | -12.4% |
| Cc1ccc(OCC(=O)O)cc1C | -5.75% | -24.2% | -14.7% | 0.25% | -11.8% | -11.2% |
| CC(NC(=O)CN)C(=O)O (stereo unspecified) | -43.4% | -8.55% | -8.45% | -22.6% | 5.15% | 4.4% |
| Cc1ccc(S(=O)(=O)Nc2ccccc2-c2nc3ccc([N+](=O)[O-])cc3c(=O)o2)cc1 | 35.6% | 36.2% | 22.1% | 1.1% | 11.8% | 45.2% |
| O=C(CCCCCCCCC(=O)OCC1OC(n2cnc3c(=O)[nH]cnc32)C(O)C1O)OCC1OC(n2cnc3c(=O)[nH]cnc32)C(O)C1O (stereo unspecified) | -47.5% | -44.7% | -42.3% | -8.3% | -22.9% | -35.3% |
| O=S(=O)(O)O.[NH-]CC1(C[NH-])CCCCC1.[Pt+2] | -13% | 17.9% | -3.15% | -0.7% | -28.6% | -46.4% |
| c1ccc(Cn2ccnc2CSCCSCc2nccn2Cc2ccccc2)cc1 | 17.5% | 37.2% | -5.8% | 12.9% | -0.65% | 29.9% |
| Cc1ccc(S(=O)(=O)C(C#N)(Cc2c[nH]c3ccccc23)Cc2c[nH]c3ccccc23)cc1 | 4.85% | 9.25% | -5.25% | -16.2% | 11.8% | 6.5% |
| CCOC(=O)c1nnc(C)[nH]c1=O | 13.4% | -5.5% | -14.5% | -43.9% | -2.8% | 15% |
| Clc1ccc(-c2nnc(-c3ccc(Cl)c(Cl)c3)o2)cc1Cl | 0.25% | 9.95% | 17.8% | -30.5% | -10.9% | 22.9% |
| Cc1cc(S(=O)(=O)Nc2nnc3cc(C(F)(F)F)cc(C)n23)c(S)cc1Cl | -19.6% | -26.8% | -38.1% | -15.8% | -19.9% | -14.2% |
| CC1=NC(=Cc2ccccc2O)C(=O)N1n1c(-c2ccccc2)nc2ccccc2c1=O | 22.4% | 17.7% | 51.5% | 16.6% | 42.5% | 44.5% |
| O=[N+]([O-])c1ccc(-c2cn(-c3ccc(Cl)cc3)cn2)cc1 | 2.75% | -4.15% | 7.5% | 3.35% | -1.85% | -5.7% |
| O=CN/C=C\c1cc(O)ccc1O | 3.1% | 4.45% | -2.6% | 21.4% | 16.9% | 13.1% |
| O=C(Nc1cccc([N+](=O)[O-])c1)Nc1ccccc1F | 11.7% | 10% | 14.1% | 10.5% | 19.2% | 9.55% |
| CN(C(=O)C12C3C4C1C1C2C3C41C(N)=O)C(C)(C)C (stereo unspecified) | 9.6% | 7.8% | 4.35% | 25.1% | 18.5% | -6.3% |
| COC(=O)/C=C/c1ccc2c(c1)CCC2 | -35.5% | -30.9% | -13.8% | 14.6% | 31.7% | -1.35% |
| CCOC(=O)NC(Nc1cccc(C(F)(F)F)c1)(C(F)(F)F)C(F)(F)F | 1.45% | -10.3% | -38.5% | 7.7% | -15.6% | -3.3% |

| Structure (SMILES) | growth inhibition [1] | growth inhibition [2] | growth inhibition [3] | growth inhibition [4] | growth inhibition [5] | growth inhibition [6] |
| --- | --- | --- | --- | --- | --- | --- |
| Cc1cc(N(CCOS(C)(=O)=O)CCOS(C)(=O)=O)ccc1C=Nc1ccc(C(=O)O)c(O)c1 | 82.8% (active) | 86.8% (active) | 46% | 77.5% (active) | 19.2% | 88% (active) |
| O=C(COc1ccccc1)Nc1cccc(C(=O)O)c1 | 1.2% | 13.5% | 21.9% | 0.9% | 36.6% | 32.2% |
| CCOc1nc(C(=O)O)cc2ccsc12 | 1.15% | -6.2% | 5.5% | -48.1% | -43.4% | 0% |
| CNc1c(C)cc(C#N)cc1C | 7.45% | 1.25% | -10.6% | 0.2% | -4.7% | -5.4% |
| C#CCN(CC#C)C(=O)CCCCCCCCC=C | 97% (active) | 96.5% (active) | 97% (active) | 86% (active) | 97.5% (active) | 97.2% (active) |
| CC(C)/C=N/N=C/C(C)C | -15.8% | 9.7% | -16.6% | 15.3% | -13.6% | -12.8% |
| CC(=O)O[C@H]1C[C@]2(C)C(CCC3O[C@@]32C)[C@@]2(CC(c3ccoc3)OC2O)[C@@H]1C (stereo partly specified) | -10.8% | -16.1% | -29.9% | -10.1% | -23.1% | -13.2% |
| O=C(NC(=O)C1CCC(=O)N1Cc1ccccc1)NC1CCC(=O)N1Cc1ccccc1 (stereo unspecified) | 3.35% | 3.1% | -26.1% | 1.8% | 0.85% | 17.2% |
| O=CNCC(=O)Nc1ccccc1 | -8.4% | -2.45% | -3.45% | -6.9% | 10.8% | -10.4% |
| CCN(CC)CCOC(=O)C(S)(c1ccccc1)C1CCCCC1 (stereo unspecified) | 13.8% | -7.3% | 1% | -12.8% | -12.7% | 16.9% |
| O=C(N/N=C\c1ccc(Cl)cc1Cl)c1ccccc1S | -59.4% | 6.45% | -4.55% | -0.2% | -13.2% | 5% |
| COc1ccccc1NC(=O)/C(=C\n1c(=S)[nH]c2ccc([N+](=O)[O-])cc21)C(C)=O | -9.7% | -10.4% | 2.55% | -6.25% | 4.95% | -4.15% |
| CNC(=O)N(Cl)c1ccc(Cl)cc1 | 5.45% | 12.9% | 1.9% | -26.6% | 7.45% | -0.25% |
| O=C1CC(CC(=O)c2ccc(Br)cc2)C(=O)/C1=C(/O)c1ccc(Br)cc1 (stereo unspecified) | 21.7% | 14.2% | 36.8% | 38% | 22.9% | 48.8% |
| COc1ccccc1N1C(=O)/C(=N\OC(=O)c2c(-c3c(Cl)cccc3Cl)noc2C)SC1=S | -13.9% | -26.6% | -19.5% | 11% | -34.8% | -0.2% |
| CC1=Nc2cc(C)c(C)cc2NC(=O)C1 | -16.8% | -43.9% | -6.1% | 20.4% | -21.9% | -1.7% |
| Cc1cn(C2CC(N=[N+]=[N-])C(CO)O2)c(=O)[nH]c1=O (stereo unspecified) | -0.7% | -0.4% | -39.5% | 14.1% | 0.05% | -15.6% |
| O=C(CCc1ccc(O)c(O)c1)NCCc1cc(OCc2ccccc2)cc(OCc2ccccc2)c1 | 83.9% (active) | 88.4% (active) | 83.2% (active) | 87.5% (active) | 82.2% (active) | 73.1% (active) |
| COC(=O)Nc1c2c(nc3ccccc13)-c1ccccc1C(C)(C)C2OC (stereo unspecified) | 49.5% | 12.6% | 58.1% | -7.7% | 84% (active) | 67% |
| CC(=O)CC1=CC(C(C)(C)C)=CC(=O)C1=O | 43.1% | 26.1% | 30.1% | 49% | 8.6% | 49.5% |
